Active and inactive are the calls of the source. How the source made its calls: active means hit-call score of the fitted dose curve at least 0.9, where 1 is the maximum; inactive means score below 0.9.

Results on 6 compounds are retold here after PubChem BioAssay (EPA / NIEHS).

A short description of test [1]: APR_HepG2_NuclearSize_24hr: Apredica 24-hour HepG2 Assay for Nuclear Size (AID 2282907). Conditions: high-content imaging, actives raise or lower the signal. In a few lines:
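Compounds in DMSO (final 0.5%) were added to human HepG2 hepatoma cells at ten concentrations up to 200 uM for 24 hr. Fixed nuclei were stained with Hoechst 33342, and nuclear diameter was quantified from automated images.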

Test [2] can be described thus: APR_HepG2_CellLoss_24hr: Apredica 24-hour HepG2 Assay for Cell Loss (AID 2282908). The conditions noted are these: high-content imaging. In a few lines:
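Cell number is quantified by fluorescence imaging of Hoechst 33342-stained nuclei following dosing at 0.39–200 uM in 0.5% DMSO. Curves are fitted in both directions from the DMSO baseline.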

The nature of test [3]: APR_HepG2_MicrotubuleCSK_24hr: Apredica 24-hour HepG2 Assay for Microtubule CSK Stabilty (AID 2282909). The conditions noted are these: HepG2 microtubule cytoskeleton imaging, actives raise or lower the signal. In a few lines:
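Steps: dose HepG2 for 24 h (0.39–200 uM, 0.5% DMSO); fix 30 min in 3.7% formaldehyde at room temperature; permeabilize; stain alpha-tubulin 60 min; image microtubule cytoskeleton at 20x. Signal change fitted in both directions relative to DMSO.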

The nature of test [4]: APR_HepG2_MitoticArrest_24hr: Apredica 24-hour HepG2 Assay for Mitotic Arrest (AID 2282910). Conditions: high-content imaging, actives raise or lower the signal. In a few lines:
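HepG2 human liver cells were exposed to compounds at 0.39–200 uM (10 concentrations, duplicate) in 0.5% v/v DMSO for 24 hr, then fixed and immunostained for phospho-histone H3 with Hoechst 33342. Mitotic arrest came from HCS fluorescent imaging, fitted bidirectionally against DMSO.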

Test [5] can be described thus: APR_HepG2_MitoMembPot_24hr: Apredica 24-hour HepG2 Assay for Mitochondrial Membrane Potential (AID 2282911). The conditions noted are these: imaging, actives raise or lower the signal. In a few lines: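 HepG2 cells exposed 24 h to 0.39–200 uM compounds in duplicate, 0.5% v/v DMSO final. MitoTracker Red CMXRos 250 nM loaded 30 min before formaldehyde fixation; high-content imaging at 20x, bidirectional fit versus DMSO.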

Test [6] can be described thus: APR_HepG2_MitoMass_24hr: Apredica 24-hour HepG2 Assay for Mitochondrial Mass (AID 2282912). The conditions noted are these: high-content imaging, actives raise or lower the signal. In a few lines: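 The liver line HepG2 was dosed in duplicate across a 0.39–200 uM series, with final DMSO held at 0.5% v/v, and harvested at 24 hr. High-content imaging measured mitochondrial dye staining.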

The nature of test [7]: APR_HepG2_p53Act_24hr: Apredica 24-hour HepG2 Assay for p53 Activation (AID 2282913).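 Further: p53 protein immunofluorescence averaged per cell in HepG2 with Hoechst nuclei.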 The conditions noted are these: high-content imaging, actives raise or lower the signal. In a few lines:
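HepG2 cells exposed 24 h to compounds at 0.39–200 uM in duplicate, 0.5% v/v DMSO final; fixed, permeabilized, stained with anti-p53 antibody and Hoechst 33342; fluorescence imaging; bidirectional curve fit versus DMSO.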

A short description of test [8]: APR_HepG2_CellCycleArrest_72hr: Apredica 72-hour HepG2 Assay for Cell Cycle Arrest (AID 2282914). Conditions: high-content imaging, actives raise or lower the signal. In a few lines:
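HepG2 cells exposed 72 h in duplicate to 0.39–200 uM compound, 0.5% DMSO final. Formaldehyde-fixed, Hoechst 33342-stained nuclei imaged at 20x, six fields per well; DNA content per valid cell quantified by cell-cycle image analysis, bidirectional fit versus DMSO.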

Test [9] is described as follows: APR_HepG2_CellLoss_72hr: Apredica 72-hour HepG2 Assay for Cell Loss (AID 2282915). Conditions: high-content imaging. In a few lines:
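HepG2 cells were exposed for 72 hr to compounds at 0.39–200 uM (ten concentrations, duplicate) in 0.5% v/v final DMSO. Nuclei were stained with Hoechst 33342 after 3.7% formaldehyde fixation, imaged at 20x, and counted; fits bidirectional versus DMSO.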

Test [10] is described as follows: APR_HepG2_P-H2AX_72hr: Apredica 72-hour HepG2 Assay for H2AX Phosphorylation (AID 2282916).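 Further: phospho-histone H2A.x immunostain intensity per cell marking DNA damage.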 Conditions: imaging, actives raise or lower the signal. In a few lines:
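Following 72 hr treatment with 0.39–200 uM compound, HepG2 cells were formaldehyde-fixed, permeabilized and stained for phospho-H2A.x; signal was measured by high-content imaging and fitted bidirectionally against DMSO controls.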

The nature of test [11]: APR_HepG2_MitoMembPot_72hr: Apredica 72-hour HepG2 Assay for Mitochondrial Membrane Potential (AID 2282917). Conditions: imaging, actives raise or lower the signal. In a few lines: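 HepG2 cells exposed 72 h to compounds at 0.39–200 uM (0.5% v/v DMSO, duplicates); MitoTracker Red CMXRos 250 nM loaded 30 min before 3.7% formaldehyde fixation, imaged by HCS fluorescence. Bidirectional fit versus DMSO.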

Test [12] in a line: APR_HepG2_MitoticArrest_72hr: Apredica 72-hour HepG2 Assay for Mitotic Arrest (AID 2282918). Conditions: high-content imaging, actives raise or lower the signal. In a few lines:
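HepG2 cells treated 72 h at 0.39–200 uM, 0.5% DMSO final; formaldehyde-fixed, stained with Hoechst 33342 and phospho-histone H3 antibody, imaged by high-content fluorescence; bidirectional fit versus DMSO.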

The nature of test [13]: APR_HepG2_MicrotubuleCSK_72hr: Apredica 72-hour HepG2 Assay for Microtubule CSK Stabilty (AID 2282919). The conditions noted are these: HepG2 microtubule cytoskeleton, high-content imaging, actives raise or lower the signal. In a few lines:
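HepG2 human liver cells were dosed for 72 h at ten concentrations from 0.39 to 200 uM in duplicate (0.5% v/v DMSO final). Fixed, permeabilized cells were immunostained for alpha-tubulin (Cy5) with a Hoechst counterstain and imaged at 20x.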

Test [14] in a line: APR_HepG2_P-H2AX_24hr: Apredica 24-hour HepG2 Assay for H2AX Phosphorylation (AID 2282920). Conditions: high-content imaging, actives raise or lower the signal. In a few lines: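 HepG2 cells dosed 24 h at 0.39–200 uM (10 points, duplicate, 0.5% DMSO final). Formaldehyde-fixed and permeabilized, then immunostained for phospho-H2A.x with Hoechst. Fluorescence quantified by high-content imaging, fitted bidirectionally versus DMSO.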

Test [15] is described as follows: APR_HepG2_StressKinase_72hr: Apredica 72-hour HepG2 Assay for Stress Kinase (AID 2282921). Conditions: HepG2 stress kinase (phospho-c-Jun) imaging, actives raise or lower the signal. In a few lines:
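Fluorescence intensity of Cy3-tagged anti-phospho-c-Jun antibody, quantified per cell from Hoechst-defined nuclei across six images per well, served as the read-out following 72 h exposure (0.39–200 uM, 0.5% v/v DMSO).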

Test [16] can be described thus: APR_HepG2_StressKinase_24hr: Apredica 24-hour HepG2 Assay for Stress Kinase (AID 2282922). Conditions: HepG2 stress kinase (phospho-c-Jun) imaging, actives raise or lower the signal. In a few lines:
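HepG2 cells exposed 24 hr to compound at 0.39–200 uM (10 concentrations, duplicate), 0.5% v/v DMSO final. Fixed in 3.7% formaldehyde, permeabilized with Triton X-100, immunolabeled for phospho-c-Jun with Hoechst 33342; HCS fluorescence imaging, bidirectional fit versus DMSO.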

Test [17] in a line: APR_HepG2_p53Act_72hr: Apredica 72-hour HepG2 Assay for p53 Activation (AID 2282923).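 Further: average cellular p53 protein immunofluorescence intensity in HepG2 cells.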 The conditions noted are these: high-content imaging, actives raise or lower the signal. In a few lines:
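HepG2 monolayers receive test compounds in duplicate at ten concentrations (0.39 through 200 uM) for 72 hr. They are then formaldehyde-fixed, antibody-labelled for p53, Hoechst-stained and imaged, with activity fitted bidirectionally versus DMSO.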

A short description of test [18]: APR_HepG2_MitoMass_72hr: Apredica 72-hour HepG2 Assay for Mitochondrial Mass (AID 2282924).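 Further: MitoTracker Red CMXRos stain intensity per cell imaged as mitochondrial mass.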 The conditions noted are these: high-content imaging, actives raise or lower the signal. In a few lines: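 HepG2 cells were exposed for 72 hr to compounds at 0.39–200 uM (ten concentrations, duplicate, 0.5% v/v DMSO final). Live cells were stained with 250 nM MitoTracker Red CMXRos for 30 min, then fixed in 3.7% formaldehyde and imaged by HCS fluorescence.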

Test [19] in a line: APR_HepG2_NuclearSize_72hr: Apredica 72-hour HepG2 Assay for Nuclear Size (AID 2282925). Conditions: high-content imaging, actives raise or lower the signal. In a few lines: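 HepG2 cells were exposed to compounds at ten concentrations from 0.39 to 200 uM (duplicate, 0.5% DMSO final) for 72 hr. After fixation in 3.7% formaldehyde, nuclei were stained with Hoechst 33342 (2 ug/mL) and imaged at 20x.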

Test [20] can be described thus: APR_HepG2_CellCycleArrest_24hr: Apredica 24-hour HepG2 Assay for Cell Cycle Arrest (AID 2282905).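 Further: cell cycle arrest scored as ratio of 2N to 4N nuclear DNA content.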 The conditions noted are these: imaging, actives raise or lower the signal. In a few lines:
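Cell cycle arrest is scored from nuclear DNA content measured by high-content imaging of Hoechst 33342-stained HepG2 cells following 24-hour treatment at ten concentrations up to 200 uM, with DMSO as baseline.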

Regarding `CCC12COCN1COC2`, the result in test [1], in [2], in [3], in test [5], in test [6] and in test [8] was inactive. In addition, the outcome in test [9], in [11], in test [13], in test [15], in test [18] and in test [19] was inactive. The AC50 in [4] was 93.6 µM (active); in test [7], 86 µM (active); in [10], 82.1 µM (active); in test [12], 83.2 µM (active); in test [14], 87.6 µM (active); in test [16], 99.5 µM (active). Further, in test [17], the AC50 was 79.2 µM (active).

Take `C[N+](C)(C)CC1CO1` (stereo unspecified): in test [20], the AC50 was 81.2 µM (active). Moreover, the compound was called inactive in [1], in [2], in test [3], in test [4], in [5] and in test [6]. The compound was classed as inactive in [7], in test [8], in test [9], in test [10], in test [14] and in test [15]. Moreover, the outcome in test [16], in test [17] and in test [19] was inactive.

Consider `OCCOCCO`, for which the outcome in test [20], in test [1], in test [2], in [3], in [4] and in test [5] was inactive. The compound was called inactive in test [6], in [8], in test [9], in test [10], in test [11] and in test [12]. Besides, the compound was classed as inactive in test [13], in [14], in test [15], in [16], in [18] and in test [19].

As for `CC(C)N(Cc1ccccc1)C(=O)C(C)(C)C`, the compound was classed as inactive in test [1], in [2], in test [3], in test [4], in test [5] and in test [6]. The result in [7], in test [8], in test [9], in test [10], in test [11] and in test [12] was inactive. For the same compound, the compound was classed as inactive in [13], in test [14], in test [15], in test [16], in test [17] and in [18]. Besides, the compound was classed as inactive in test [19].

For `CN(C)[C@@H]1C(=O)C(C(N)=O)=C(O)[C@@]2(O)C(=O)C3=C(O)c4c(O)cccc4[C@@](C)(O)[C@H]3C[C@@H]12`, the compound was classed as inactive in test [1], in test [2], in test [3], in [4], in test [5] and in test [6]. Besides, the compound was called inactive in test [7], in test [8], in test [9], in test [10], in test [11] and in [12]. The compound was called inactive in test [13], in test [14], in test [15], in [16], in test [17] and in [18]. Moreover, the compound was classed as inactive in [19].

For the compound `Nc1cc(Cl)cc(C(=O)O)c1Cl`, the outcome in test [20], in test [1], in test [2], in test [3], in test [4] and in test [5] was inactive. Further, the result in test [6], in test [7], in [8], in test [9], in test [10] and in test [11] was inactive. The result in test [12], in [13], in test [14], in [15], in test [16] and in [17] was inactive. The call in test [18] and in test [19] was inactive.
